Shown are actives, neighbours in structure and some others; about 7.5% of the full set was active somewhere.
NPC1 prom act = activators of NPC1 promoter; AID 485313; Potency, µM (series often up to 9.22 µM), for inactives: at the top dose activation, hits mostly activators; actives 2.4% (n = 320,000); Huh7 NPC1 promoter luciferase reporter, 24 h; also: % of control where 0% means no effect; nearly all actives have a fitted effect of over 60% in size
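Stably transfected Huh7 (NPC1 promoter→luciferase), 1500 cells/well in Opti-MEM + 10% FBS, 2 h settle, then compound 24 h at 37 °C. Luminescence after 10 min with Amplite reagent.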
Rab9 promoter act = Rab9 promoter activation | Huh7 Rab9 promoter-luciferase reporter, luminescence, 24 h | Potency, µM (highest dose often 9.22 µM), without a hit: at the highest dose activation, negative = inhibition, usual class: activators | actives 2.8% (n = 320,000); also: % of control where 0% means no effect; nearly all actives have a fitted effect of over 60% in size
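Steps: seed 1500 Huh7 Rab9-luc cells per well, rest 2 h at 37 °C; add compound in DMSO; incubate 24 h; add luciferase reagent, 10 min ambient; read luminescence.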
ELG1 genotox = induces genotoxicity in HEK293T cells with luciferase-tagged ELG1; HEK293T ELG1-luciferase reporter, luminescence, 16 h; Potency, µM (highest dose often 46 µM), for inactives: at the top dose activity change, positive = activation, actives largely listed as activators; actives 1.3% (n = 330,000); also: % of control where 0% means no effect; nearly all actives have a fitted effect of over 60% in size
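ELG1-luciferase HEK293T cells, 2,000/well; compound pinned in; 16 hr, 37 °C, 5% CO2; ONE-Glo, 30 min RT; luminescence on CCD imager.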
SMN2 splice up = increases expression of the SMN2 splice variant | actives 2.8% (n = 210,000) | AID 1458 | Potency, µM (titrated, usually from 46.1 µM), for the others: at the highest dose activity change, positive = activation, hits mostly activators | HEK293 SMN2-luciferase splicing reporter, luminescence, 30-36 h; also: % of control where 0% means no effect; nearly all actives have a fitted effect of over 55% in size
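HEK293 cells carry an SMN2 minigene-luciferase reporter in which exon 7 inclusion puts luciferase in frame. Cells were seeded at 2000 cells/well, attached for 10-12 hours, then exposed to compounds for 30-36 hours at 37C before ONE-Glo luminescence.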
FLuc modulator = firefly luciferase modulation, counter-screen for miR-21 project | P08659 | purified FLuc, Km substrates, luminescence inhibition | actives 6.9% (n = 360,000) | Potency, µM (series often up to 57.5 µM), inactives show top-dose activity change, negative = inhibition, actives largely listed as inhibitors | AID 588342;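 also: plate controls were vehicle for no effect and reference inhibitor for full effect; nearly all actives have a fitted effect of over 55% in size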
Target sequence (P08659 whole entry, looked up): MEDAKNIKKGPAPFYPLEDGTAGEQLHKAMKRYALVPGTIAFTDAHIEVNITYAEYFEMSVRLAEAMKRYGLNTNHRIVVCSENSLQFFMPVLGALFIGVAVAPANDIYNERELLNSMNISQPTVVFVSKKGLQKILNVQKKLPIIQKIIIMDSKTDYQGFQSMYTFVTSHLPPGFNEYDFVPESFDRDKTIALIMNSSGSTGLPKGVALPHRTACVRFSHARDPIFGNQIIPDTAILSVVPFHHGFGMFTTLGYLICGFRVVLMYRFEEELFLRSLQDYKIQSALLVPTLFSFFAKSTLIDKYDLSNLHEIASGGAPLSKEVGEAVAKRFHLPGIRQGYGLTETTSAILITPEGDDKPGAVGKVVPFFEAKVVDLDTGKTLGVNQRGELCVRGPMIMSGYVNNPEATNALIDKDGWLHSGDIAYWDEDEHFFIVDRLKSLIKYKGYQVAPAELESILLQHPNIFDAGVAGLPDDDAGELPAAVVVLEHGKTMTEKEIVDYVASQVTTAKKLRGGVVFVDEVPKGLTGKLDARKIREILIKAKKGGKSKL
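Biochemical qHTS of compounds, final roughly 60 µM downward over six points, against 10 nM purified firefly luciferase using Km concentrations of substrates (10 uM D-luciferin, 10 uM ATP) in Tris acetate pH 7.5 buffer; luminescence output.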
An asterisk follows results filed as active; u = inconclusive; x = no result given; [ ] = remark or other dose. Calls follow the shape of the dose curve; as a rule, active = well fitted curve in the direction sought with a large enough effect; inconclusive = small, poorly fitted or top-dose-only effect, or another doubt; inactive = no such curve, though single readings can be large; an effect the other way counts as inactive or inconclusive. Potency is read from the fitted curve at half-maximal effect.

SMILES	NPC1 prom act	Rab9 promoter act	ELG1 genotox	SMN2 splice up	FLuc modulator
Cc1ccsc1/C=N/NC(=O)C(N)=O	0.6%	15.9%	-12.6%	u	u
O=C(Oc1ccc(C(=S)N2CCOCC2)cc1)c1ccc(Br)cc1	-1.1%	-0.7%	0.7%	20.9%	-0.1%
Cc1ccc(NC(=O)CN2C(=O)NC(C)(c3ccc4c(c3)OCO4)C2=O)cc1 (configuration not stated)	x	x	-0.9%	x	x
O=C(Nc1nc2nc(-c3ccccc3)cc(=O)n2[nH]1)c1ccc(F)cc1	5.1%	20.2%	x	-2.9%	u
Cc1sc(NC(=O)/C=C/c2ccc(C(C)C)cc2)c(C#N)c1C	-3.7%	2.4%	5.4%	-4.8%	-4.8%
O=C(N/N=C/c1ccccn1)c1ccc([N+](=O)[O-])cc1	-1.5%	5.1%	8.8%	4.2%	19µM*
c1ccc(C(Cc2nc(-c3ccncc3)no2)c2ccccc2)cc1	-17.7%	1.5%[1.84 µM]	u	-91.2%	0.6%
O=C1c2ccccc2C(=O)c2c(Nc3cc4c5c(ccc6c7ccc8c9c(cc(Nc%10cccc%11c%10C(=O)c%10ccccc%10C%11=O)c(c3c56)c97)-c3ccccc3C8=O)C(=O)c3ccccc3-4)cccc21	x	x	x	12.7%[9.22 µM]	x
CC(=O)Nc1ccc(N/C=C/C(=O)c2ccc(C)o2)cc1	3.98µM*	u	u	-10.0%	8.49µM*
Cc1ccc(C(C2C(=O)CC(C)(C)CC2=O)C2C(=O)CC(C)(C)CC2=O)s1	1.3%	0.3%	4.1%	-1.9%	21.3µM*
CC(C)Oc1cccc(C(=O)Nc2ccc(CN3CCOCC3)cc2)c1	5.9%	1.1%	-4.5%	-48.4%	12µM*
COc1cc(C(=O)Nc2nc(-c3ccc(C)cc3)cs2)ccc1OCC(=O)N1CCOCC1	12.6%	29.2%	-10.5%	-41.6%	u
Cc1ccc(S(=O)(=O)N(C)C[C@@H]2Oc3ccc(NC(=O)CCC(F)(F)F)cc3CC(=O)N([C@@H](C)CO)C[C@@H]2C)cc1	x	x	10.2%	x	x
Cc1ccc(SCc2nc(-c3cccnc3)no2)cc1	10.7%	11.7%	0.6%	7.5%	0.9%[2.3 µM]
COc1ccc(N2Cc3cccc(C(=O)Nc4ccc(C(C)C)cc4)c3C2=O)cc1	x	x	x	u	0.269µM*
CCn1nc(C)cc1C(=O)N1CCc2c([nH]c3ccccc23)C1c1cc(F)ccc1F (configuration not stated)	u	u	u	x	21.3µM*
COc1cccc(NC(=O)CCC(=O)Nc2cccc(OC)c2)c1	1.9%	6.2%	2.3%	-14.3%	-0.6%
CCSc1nc2ccccc2n1CC(=O)OC	0.6%	-3.2%	-0.8%	-8.7%	-1.2%
CC1(CC(=O)N/N=C/c2ccc(-c3ccc(Cl)cc3)o2)OCCO1	8.2%	12.5%	6.9%	9.2%	3.38µM*
Cc1ccc(OCC(=O)NNC(=S)NC(=O)C2CC2)c(C)c1	-4.9%	-8.0%	8.3%	x	13.5µM*
COc1ccc(C(=O)Oc2ccc(C(=S)N3CCOCC3)cc2)cc1	-3.1%	-3.9%	0.2%	x	21.3µM*
CC(=O)Nc1ccc(NC(=O)CSc2nc3ccccc3nc2N2CCOCC2)cc1	x	x	x	-17.7%	-18.4%
COc1cc(OC)cc(-c2cc3ccc(OC)cc3cn2)c1	u	u	u	x	0.269µM*
CCOC(=O)C1CCCN(C(=O)c2ccc3c(c2)N(Cc2ccccc2F)C(=O)c2ccccc2S3=O)C1 (configuration not stated)	x	x	x	2.1%	0.5%
Cc1cc(C)c2c(=O)n(CC(=O)Nc3cccc(F)c3)sc2n1	-2.7%	-2.4%	2.8%	x	9.53µM*
SMILES	NPC1 prom act	Rab9 promoter act	ELG1 genotox	SMN2 splice up	FLuc modulator
O=C(COC(=O)c1cccs1)c1ccc2ccccc2c1	u	28.1%	u	-20.3%	1.69µM*
COC(=O)C1CCCCN1C(=O)c1ccc2oc(Cc3ccccc3)nc2c1 (configuration not stated)	3.55µM*	u	u	x	15.1µM*
O=C(COc1ccccc1)n1nc(-c2ccc(Cl)cc2)nc1NCc1ccco1	28.8%	u	20.6µM*	15.8µM*	u
O=C(CCNC(=O)c1ccccc1Cl)NCC(c1ccco1)N1CCCC1 (configuration not stated)	-1.6%	-0.7%	12.6%	x	2.1%
Cc1sc(NC(=O)CCCC(=O)O)c(C(N)=O)c1-c1ccccc1	16.0%	3.8%	u	-0.9%	0.757µM*
O=C(Nc1cccc(NC(=O)c2ccco2)c1)c1ccccc1	1.9%	2.9%	0.3%	x	u
COC(=O)CNC(=O)CNC(=O)c1nn(-c2ccc(OC)c(Cl)c2)c(=O)c2ccccc12	-7.7%	2.3%	-0.6%	-10.8%	1.1%
Cc1ccc(C(=O)Nc2ccc3c(c2)CCC3)o1	3.16µM*	2.82µM*	3.26µM*	4.47µM*	4.26µM*
CCOC(=O)c1sc(=NC(=O)/C=C/c2ccccc2)n(C)c1C	u	1.58µM*	15.4%	29.6%	-6.7%
Cc1ccc(Cc2c(C)nc3nc(SCC(=O)NC(C)c4ccccc4)nn3c2C)cc1 (configuration not stated)	x	x	x	-18.2%	-6.4%
CCc1nnc(NC(=O)COC(=O)c2cc(OC)cc(OC)c2)s1	x	x	0.6%	x	x
CCCCCc1ccc(-c2cn(Cc3ccc(C)cc3)nn2)cc1	u	3.55µM*	-6.2%	x	u
CCCCNc1c(-c2ccc(SC3CCCCC3)cc2)nc2ccccn12	2.82µM*	3.98µM*	10.3µM*	x	4.78µM*
O=C(NCc1ccc(-c2nc3ccccc3s2)cc1)c1ccco1	u	u	13.8%	13.8%	6.01µM*
O=C(CCN1C(=O)c2ccc(Br)cc2C1=O)NC1CCCCC1	-5.1%	-2.2%	1.9%	x	3.5%
CC(Cc1cccs1)NC(=O)Nc1ccc(Cl)c(Cl)c1 (configuration not stated)	u	u	2.2%	5.8%	21.3µM*
C/C(=N\O)c1ccc(N2C(=O)C3CC=C(Cl)CC3C2=O)cc1 (configuration not stated)	u	u	u	u	10.7µM*
Cn1c(CN2CCCCC2)nc2cc(NC(=O)c3cccc(Br)c3)ccc21	-1.1%	-16.9%	15.7%	-53.7%	u
O=C(Nc1ccc2c(c1)OCO2)c1cc(-c2ccc(O)cc2)on1	3.55µM*	u	u	x	u
O=C(Nc1ccc(CN2CCOCC2)cc1)c1ccc(Br)cc1	u	11.8%	u	x	u
Cc1c([N+](=O)[O-])c(C(=O)Sc2ccc(Br)cc2)nn1C	3.2%	-10.3%	-9.8%	x	16.9µM*
N#Cc1c(NC(=O)CSC2=NCCS2)sc2c1CCCC2	1.4%	-0.8%	-4.5%	-23.7%	-18.4%
COc1ccc(S(=O)(=O)n2nc(C)c(S(=O)(=O)N3CCCCCC3)c2C)cc1C	x	x	x	x	-17.6%
CCOc1ccc(NC(=O)c2ccc3c(c2)CCN3S(=O)(=O)CC)cc1	x	x	x	x	-16.9%
COc1ccc(CSc2nc3ccncc3n2CC(=O)Nc2cc(C)cc(C)c2)cc1	x	x	x	u	2.39µM*
CCOc1ccc(Cc2nc(N)nc(N)n2)cc1	-1.3%	-0.8%	6.1%	-34.3%	2.3%
